Values without a mark were called inactive. How the calls were made is not given here.
Tested on: HIV-1 nucleocapsid protein NCp7 (binding to TG oligonucleotide)
Test: HIV Nucleocapsid (AID 346);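 further: potency is for inhibitors that block NC binding and lower polarization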
Details: HIV-1 NC / fluorescein-TGTGTGTG probe, fluorescence polarization
Outline: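 Reagents dispensed (10 nM TG4xF, 100 nM HIV-1 NC), plates spun, compounds pin-transferred, then incubated 1 hr at room temperature before FP imaging. Buffer: Hepes pH 7.5, 250mM NaCl, 1uM ZnCl2, 100 uM TCEP, 5 mM 2-mercaptoethanol.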
Potency means the concentration at half of the fitted maximal effect.

Structure (SMILES)	Potency [µM]
CC(=O)NCCNc1cc(-c2ccccc2CN(C)C)ncn1	> 20
Cn1cccc1C(=O)N1CCC2(CC1)CN(Cc1ccc(C#N)cc1)C2	> 20
COc1ccc(C(=O)N2CCC3(CCCN(Cc4cc(C(F)(F)F)cc(C(F)(F)F)c4)C3)CC2)cc1	> 4
O=C(c1cnccn1)N1CCC2(CCN(Cc3nccs3)CC2)CC1	> 20
COc1cccc(-c2cc(NCc3ccccc3OC)ncn2)c1	> 20
COCC(=O)N1CCC2(CC1)CCN(C(=O)Nc1cccc(C#N)c1)CC2	> 20
COc1cccc(Cn2c(=O)c(-c3cccc(C#N)c3)nc3cnc(N4CCOCC4)nc32)c1	> 20
CN(C)C(=O)c1ccc(-c2cc(NCc3cccnc3)ncn2)cc1	> 20
Cn1c(=O)c(-c2cc(F)cc(F)c2)nc2cnc(Oc3cccc(Cl)c3)nc21	> 20
COc1cccc(Nc2ncc3nc(-c4ccccc4)c(=O)n(C4CC4)c3n2)c1	> 20
Cc1cccc(CNc2nc(-c3ccoc3)nc3ccccc23)c1	> 20
COc1ccc(-c2nc3cnc(N4CCOCC4)nc3n(Cc3cccs3)c2=O)cc1	> 20
Cn1c(=O)c(-c2ccccc2)nc2cnc(N3CCOCC3)nc21	> 20
CC(=O)N1CCC2(CC1)CN(Cc1cc(C(F)(F)F)cc(C(F)(F)F)c1)C2	> 20
CCNc1ncc2nc(-c3cn(C)c4ccccc34)c(=O)n(Cc3ccc(F)cc3)c2n1	> 20
CN1CCN(c2ccnc(-c3cccc(NS(C)(=O)=O)c3)n2)CC1	> 20
COc1ccc(NC(=O)N2CCC3(CC2)CCN(C(=O)c2cccn2C)CC3)cc1	> 20
O=C(c1ccncc1)N1CCC2(CC1)CN(c1ccccn1)C2	> 20
COc1ccc(C(=O)N2CCC3(CCN(Cc4ccc(C#N)cc4)CC3)CC2)cc1	> 20
CS(=O)(=O)Nc1cccc(-c2cc(NCc3ccccc3)ncn2)c1	> 20
N#Cc1cccc(NC(=O)N2CC[C@@]3(CCCN(C(=O)c4csnn4)C3)C2)c1	> 20
N#Cc1cccc(-c2nc(NCCN3CCOCC3)c3ccccc3n2)c1	> 20
CN(C)Cc1ccccc1-c1ccc2ncnc(NC3CC3)c2c1	> 20
COc1cccc(-c2cncnc2NCc2ccc(OC)cc2OC)c1	> 20
CS(=O)(=O)Nc1cccc(-c2nccc(Nc3ccc(F)cc3)n2)c1	> 20
Fc1ccc(Nc2nc(-c3cccnc3)nc3ccccc23)cc1	> 20

Structure (SMILES)	Potency [µM]
O=C(Nc1cccc(F)c1)N1CCC2(CC1)CCN(C(=O)c1csnn1)CC2	> 20
COCCn1c(=O)c(C)nc2cnc(Nc3cccc(OC)c3)nc21	> 20
O=C(Nc1ccccc1)N1CC2(CCN(C(=O)c3cnccn3)CC2)C1	> 20
Cc1noc(C)c1-c1ccc2ncnc(N3CCN(C)CC3)c2c1	> 20
COc1cccc(Cn2c(=O)c(C)nc3cnc(N(C)C)nc32)c1	> 4
N#Cc1ccc(CN2CCC3(CC2)CCN(C(=O)c2cnccn2)CC3)cc1	> 20
CN1CCN(c2ncc3nc(-c4cccc(C#N)c4)c(=O)n(C)c3n2)CC1	> 20
CN(C)C(=O)c1ccc(-c2cncnc2-n2ccnc2)cc1	> 20
COc1ccc(-c2nc3cnc(N4CCNCC4)nc3n(Cc3cccs3)c2=O)cc1	> 20
O=c1c(-c2ccc(F)c(F)c2)nc2cncnc2n1Cc1ccc(F)cc1	> 20
Cn1cccc1C(=O)N1CCC2(CCCN(c3ncccn3)C2)CC1	> 20
CNc1nc(-c2ccoc2)nc2ccccc12	> 20
CCNc1ncc2ncc(=O)n(C[C@H]3CCCO3)c2n1	> 20
Cc1noc(C)c1-c1nc(NCc2ccccc2)c2ccccc2n1	> 20
Cn1cccc1C(=O)N1CCC[C@@]2(CCN(c3ccccc3)C2)C1	> 20
CC(=O)NCCNc1ncnc2ccc(-c3ccoc3)cc12	> 20
O=c1c(CCc2ccccc2)nc2cnc(N3CCNCC3)nc2n1CCc1ccccc1	> 20
CNc1nc(-c2c(C)noc2C)nc2ccccc12	> 20
COCCn1c(=O)c(-c2ccccc2)nc2cnc(Nc3cccc(OC)c3)nc21	> 20
COc1ccc(C(=O)N2CCC3(CCCN(c4ccccn4)C3)CC2)cc1	> 20
c1cncc(CNc2nc(-c3cccnc3)nc3ccccc23)c1	> 20
COc1ccccc1CNc1ncncc1-c1ccccc1C	> 20
COCCNc1ncnc2ccc(-c3ccc(C(=O)N(C)C)cc3)cc12	> 20
COCC(=O)N1CCC2(CC1)CCN(c1cccc(-c3ccccc3)c1)CC2	> 20
COCC(=O)N1CCC2(CC1)CN(c1ccccc1)C2	> 20
O=C(c1cc(C(F)(F)F)cc(C(F)(F)F)c1)N1CCC[C@@]2(CCN(Cc3nccs3)C2)C1	> 20

Structure (SMILES)	Potency [µM]
COc1ccc(Oc2ncc3nc(-c4cccs4)c(=O)n(-c4ccccc4)c3n2)cc1	> 20
Cc1noc(C)c1C(=O)N1CCC[C@@]2(CCN(C(=O)Nc3ccccc3)C2)C1	> 20
Cn1c(=O)c(-c2ccc(Cl)cc2)nc2cnc(N3CCNCC3)nc21	> 20
CC(C)NC(=O)N1CC[C@@]2(CCCN(C(=O)c3cnccn3)C2)C1	> 20
CCNc1ncc2nc(-c3ccccc3)c(=O)n(Cc3cccs3)c2n1	> 20
Cc1cnc(CNc2ncncc2-c2cccc(C#N)c2)cn1	> 20
O=C(c1cccc(F)c1)N1CCC2(CC1)CCN(C(c1ccccc1)c1ccccc1)CC2	> 20
COc1ccccc1CN1CC[C@@]2(CCCN(S(C)(=O)=O)C2)C1	> 20
CN(C)C(=O)c1ccc(-c2ccc3ncnc(NCc4cccs4)c3c2)cc1	> 20
Cc1ccccc1-c1ccc2ncnc(NCc3cccs3)c2c1	> 20
O=c1c(-c2cccs2)nc2cncnc2n1Cc1ccc(F)cc1	> 20
COc1ccccc1CN1CCC2(CC1)CCN(C(C)=O)CC2	> 20
O=C(c1ccco1)N1CCC2(CCCN(c3ccccc3)C2)CC1	> 20
CC(=O)N1CCC2(CCCN(C(=O)Nc3cccc(C#N)c3)C2)CC1	> 20
COc1ccccc1CNc1ncnc2ccc(-c3ccccc3CN(C)C)cc12	> 20
COc1ccc(CNc2ccnc(-c3ccccc3OC)n2)c(OC)c1	> 20
COc1ccc(C(=O)N2CCC3(CCCN(Cc4ccncc4)C3)CC2)cc1	> 20
O=c1c(-c2cccc(F)c2)nc2cncnc2n1Cc1ccccc1Cl	> 20
COc1ccc(CNc2ncncc2-c2cccc(NS(C)(=O)=O)c2)c(OC)c1	> 20
COCC(=O)N1CCC2(CC1)CCN(c1ccccc1)CC2	> 20
CCNc1ncc2nc(-c3cccs3)c(=O)n(Cc3cccs3)c2n1	> 20
Cc1noc(C)c1C(=O)N1CCC[C@@]2(CCN(C(c3ccccc3)c3ccccc3)C2)C1	> 4
N#CCCn1c(=O)cnc2cnc(N3CCOCC3)nc21	> 20
FC(F)(F)c1ccccc1-c1cncnc1NCCN1CCOCC1	> 20
CC(=O)N1CCC2(CC1)CCN(c1ccc(-c3ccccc3)cc1)CC2	> 20
CC(=O)NCCNc1ncncc1-c1ccccc1C	> 20

Structure (SMILES)	Potency [µM]
CC(=O)N1CCC2(CCN(Cc3nccs3)CC2)CC1	> 20
Cc1noc(C)c1-c1ccc2ncnc(N3CCOCC3)c2c1	> 20
c1ccc(CNc2ncncc2-c2ccoc2)cc1	> 20
COc1ccc(NC(=O)N2CCCC3(CCN(C(=O)c4cc(C(F)(F)F)cc(C(F)(F)F)c4)CC3)C2)cc1	> 20
COc1ccc(Oc2ncc3nc(C)c(=O)n(C[C@H]4CCCO4)c3n2)cc1	> 20
O=C(c1cnccn1)N1CCC[C@@]2(CCN(Cc3cc(C(F)(F)F)cc(C(F)(F)F)c3)C2)C1	> 20
Cc1noc(C)c1-c1nccc(N2CCN(C)CC2)n1	> 20
O=C(c1cc(C(F)(F)F)cc(C(F)(F)F)c1)N1CCC[C@@]2(CCN(c3ncccn3)C2)C1	> 20
CS(=O)(=O)N1CCC[C@@]2(CCN(C(c3ccccc3)c3ccccc3)C2)C1	> 20
COc1cccc(Cn2c(=O)c(CCc3ccccc3)nc3cncnc32)c1	> 20
COCCn1c(=O)c(-c2cc(F)cc(F)c2)nc2cnc(OC)nc21	> 20
COCCn1c(=O)c(CCc2ccccc2)nc2cnc(OCc3ccccc3)nc21	> 20
O=c1c(-c2ccccc2)nc2cncnc2n1C1CC1	> 20
COc1ccc(C(=O)N2CCC[C@@]3(CCN(Cc4cc(C(F)(F)F)cc(C(F)(F)F)c4)C3)C2)cc1	> 20
O=C(Oc1ccccc1)N1CCC2(CCCN(c3cccc(-c4ccccc4)c3)C2)CC1	> 20
O=C(c1csnn1)N1CCC2(CCCN(c3ccccc3)C2)CC1	> 20
CC(C)NC(=O)N1CC[C@@]2(CCCN(C(=O)c3ccco3)C2)C1	> 20
O=c1c(-c2cccs2)nc2cnc(N3CCOCC3)nc2n1Cc1ccc(F)cc1	> 20
CN(C)c1ccc(-c2cc(NCc3cccnc3)ncn2)cc1	> 20
O=C(c1cc(C(F)(F)F)cc(C(F)(F)F)c1)N1CCC2(CCN(Cc3ccncc3)CC2)CC1	> 20
CN1CCCC2(CCN(C(=O)c3cccn3C)CC2)C1	> 20
COc1cccc(-c2cncnc2N(C)Cc2ccco2)c1	> 20
COc1ccc2[nH]cc(CCNc3ccnc(-c4cccc(NS(C)(=O)=O)c4)n3)c2c1	> 20

Source: PubChem BioAssay (NCATS)
